# Where “and” joins values, the source holds several entries; their conditions need not be identical. Identical values can stand only once. Calls of active or inactive are those of the source.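 How the source made its calls, unless noted: active means inhibition at or above 50% relative to wild type and mutant plate controls; inactive means inhibition below 50%.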
# Key:
# [1] = inhibitors of TNFa-induced NFkB p65 translocation, primary screen, imaging, HUVEC, MLSMR starter and 10KST1 sets (AID 438;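 active means inhibition above 20% together with a positive visual image hit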;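 further: compound added about 3h40 before a 20 min TNFalpha stimulation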;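 on inhibition: signal is the nuclear over cytoplasmic p65 intensity ratio per well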); settings: HUVEC TNFa-induced p65 nuclear translocation; cell count: measured here: nuclei count (cytotoxicity indicator), at 2.08 µM; inhibition: at 2 µM, stronger effect = higher value, 0% TNFa-plus-vehicle, 100% no-TNFa wells
# [2] = inhibitors of mutant huntingtin aggregation, primary screen, imaging, exon1htt(103Q)mCFP cells, high-content imaging (AID 483;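 active means visual image review flags a hit and inhibition of aggregation exceeds 20%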;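 further: compound exposure lasted 3 days before fixation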;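 on nuclei count: percent of the per-plate median nuclei count of sample wells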); settings: exon1htt(103Q)mCFP cell line, aggregate imaging, at 2 µM; inhibition of aggregation: stronger effect = higher value; nuclei count: measured here: cell count, toxicity
# [3] = inhibitors of E-selectin induction by TNFa, primary screen, imaging, HUVEC, immunofluorescence, MLSMR starter and 10KST1 sets (AID 487;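 active means visually confirmed hit in the image check and inhibition above 20%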;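 on inhibition: signal is fraction of cell area covered by stained E-selectin grains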;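 on nuclei count: 100% = median nuclei count of all wells on the same plate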); settings: HUVEC TNFalpha-induced E-selectin immunofluorescence imaging, at 2 µM; inhibition: stronger effect = higher value; nuclei count: measured here: cell number, toxicity
# [4] = DUSP6 inhibitors restoring Erk phosphorylation by chemical complementation, primary imaging in DUSP6-transfected HeLa (AID 609;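 active means compounds giving at least 50% inhibition in the cell-based MKP-3 phosphatase rescue imaging test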;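 on inhibition: phospho-Erk level distribution per well compared with pooled transfected vehicle control wells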); settings: HeLa MKP-3 transfected, phospho-Erk imaging KS statistic, at 10 µM, cells stimulated with TPA for 15 min
# [5] = target: Dual specificity protein phosphatase 6 (Homo sapiens) (UniProt Q16828); test: as above; settings: HeLa MKP-3 transfected, phospho-Erk imaging KS statistic; at 10 µM; stronger effect = higher value; cells stimulated with TPA for 15 min
# [6] = target: Voltage-gated potassium channel subunit beta-2 (Rattus norvegicus) (UniProt P62483); test: KvBeta enzyme negative modulators, primary screen, biochemical, NADPH fluorescence (AID 622;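 active means fluorescence slope higher than the sample average by over 3 SD, cut at about -0.22 in these data, passing the limit was not always enough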;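 further: slope of raw intensity against log time taken from 70 to 1610 s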); settings: recombinant KvBeta, 4-cyanobenzaldehyde reduction, at 10 µM, stronger effect = higher value
# [7] = target: Voltage-gated potassium channel subunit beta-2 (Rattus norvegicus) (UniProt P62483); test: KvBeta positive modulators, primary screen, biochemical, NADPH fluorescence (AID 623;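 active means NADPH fluorescence slope more negative than the mean of all samples by about 3 SD, 99.7% confidence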;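 further: fluorescence intensity change per second fitted from 20 to 320 s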); settings: Recombinant KvBeta, NADPH fluorescence decrease slope, 10 min; at 10 µM; stronger effect = lower value
# [8] = target: Muscarinic acetylcholine receptor M4 (Homo sapiens) (UniProt P08173); test: compounds altering M4/GIRK thallium flux, either direction, primary screen, M4 allosteric agonist project, cell-based, HEK293 M4/GIRK, BTC-AM (AID 625;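 active means fluorescence slope after compound addition differing from the mean of all tested samples at 99.7% confidence, mostly higher but some lower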;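 further: thallium influx through GIRK channels coupled to M4 in HEK293 cells with BTC-AM dye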); settings: at 10 µM, actives lie on both sides
# [9] = inhibitors of larval lipid processing in zebrafish, primary screen, whole organism, PED6 fluorescence, gall bladder and intestine (AID 686;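 active means a full or partial loss of lipid-probe fluorescence in the fish gall bladder, intestine or both, judged by eye; inactive means no fluorescence loss, or compound toxic to the fish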;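 further: larvae 5 to 7 days old with five fish per well; signal comes from phospholipase A2 cleavage of quenched PED6 carried via bile; overnight exposure to compound and PED6 before scoring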); settings: Zebrafish larvae PED6 lipid processing, fluorescence scoring; screened at 20 µM (by protocol)
# [10] = inhibitors of Chlamydomonas gravitaxis, primary screen, whole organism, Chlamydomonas reinhardtii, WT vs cilia-less mutant, absorbance, 96-well (AID 463189); settings: OD600 absorbance, 2 days, at 10 µM, stronger effect = higher value;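 further: 0% = wild type cc124 cells in DMSO and 100% = ciliumless bld1 mutant cells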
# [11] = inhibitors of Sendai virus-induced IRF3 signaling, primary screen, TLR/RLR signaling modifier project, cell-based, Sendai virus stimulus, luciferase, 10K MLSCN set (AID 602276;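 active means inhibition at or above 50% at 10 µM; inactive means inhibition below 50%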;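 further: firefly luciferase from ISG56 promoter only with Renilla not read in this screen; 0% = Sendai virus plus DMSO and 100% = medium plus DMSO without virus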); settings: HEK293 RL24 IRF3 luciferase reporter, at 10 µM, stronger effect = higher value
# [12] = inhibitors of poly I:C-induced TLR3 signaling, primary screen, cell-based, poly I:C stimulus, luciferase, 10K MLSCN set (AID 602277;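 active means inhibition of the reporter signal at or above 50%; inactive means inhibition below 50%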); settings: HEK293-TLR3 RL24 IRF3 luciferase reporter, at 10 µM, stronger effect = higher value
# [13] = target: Alpha-2C adrenergic receptor (Homo sapiens) (UniProt P18825); test: modulators of alpha2C/GIRK thallium flux, primary screen, cell-based, HEK293 alpha2C/GIRK1/2 (AID 624;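 active means fluorescence slope after compound addition differing from the mean of all screened samples at 99.7% confidence, in either direction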;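 further: slope of fluorescence ratio to pre-addition baseline per second over 15 to 24 s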); settings: thallium flux BTC fluorescence, at 10 µM, actives lie on both sides
# [14] = measured here: cell density z-score
# [15] = measured here: nuclear c-Myc green intensity z-score
# [16] = measured here: nuclear pErk red intensity z-score, stronger effect = higher value
# Chain of Alpha-2C adrenergic receptor (Homo sapiens) (P18825 whole entry, looked up): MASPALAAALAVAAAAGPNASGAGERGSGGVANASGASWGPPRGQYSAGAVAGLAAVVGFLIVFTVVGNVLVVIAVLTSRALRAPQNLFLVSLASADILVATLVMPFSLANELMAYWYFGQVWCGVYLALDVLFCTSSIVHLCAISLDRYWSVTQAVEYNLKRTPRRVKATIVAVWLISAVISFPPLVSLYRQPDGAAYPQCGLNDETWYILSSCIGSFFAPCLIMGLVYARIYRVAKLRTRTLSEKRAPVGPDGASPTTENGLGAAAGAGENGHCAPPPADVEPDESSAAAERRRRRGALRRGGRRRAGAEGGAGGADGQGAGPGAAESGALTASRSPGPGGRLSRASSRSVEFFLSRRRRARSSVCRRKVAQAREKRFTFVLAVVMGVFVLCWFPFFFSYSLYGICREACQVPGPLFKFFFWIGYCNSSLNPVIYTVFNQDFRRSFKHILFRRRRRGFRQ
# Chain of Voltage-gated potassium channel subunit beta-2 (Rattus norvegicus) (P62483 whole entry, looked up): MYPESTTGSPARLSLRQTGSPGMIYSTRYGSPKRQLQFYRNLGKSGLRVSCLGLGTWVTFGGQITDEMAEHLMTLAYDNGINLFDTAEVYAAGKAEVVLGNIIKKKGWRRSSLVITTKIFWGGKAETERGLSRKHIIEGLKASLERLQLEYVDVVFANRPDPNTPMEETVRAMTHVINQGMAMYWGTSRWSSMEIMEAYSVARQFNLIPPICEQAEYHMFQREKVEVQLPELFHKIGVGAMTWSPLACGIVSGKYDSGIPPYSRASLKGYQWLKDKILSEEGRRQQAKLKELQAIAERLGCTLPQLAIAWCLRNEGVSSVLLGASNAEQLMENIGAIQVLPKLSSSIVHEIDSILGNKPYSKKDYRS
# Chain of Dual specificity protein phosphatase 6 (Homo sapiens) (Q16828 whole entry, looked up): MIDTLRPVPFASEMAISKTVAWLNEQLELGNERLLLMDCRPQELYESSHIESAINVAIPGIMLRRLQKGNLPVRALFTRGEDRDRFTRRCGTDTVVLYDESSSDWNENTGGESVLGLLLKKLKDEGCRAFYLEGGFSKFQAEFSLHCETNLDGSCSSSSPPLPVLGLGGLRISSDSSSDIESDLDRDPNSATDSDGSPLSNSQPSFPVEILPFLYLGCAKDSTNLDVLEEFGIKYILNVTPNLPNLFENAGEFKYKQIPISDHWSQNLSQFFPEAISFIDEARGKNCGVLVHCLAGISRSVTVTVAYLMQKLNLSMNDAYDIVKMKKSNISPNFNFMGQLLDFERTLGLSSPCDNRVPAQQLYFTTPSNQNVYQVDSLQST
# Chain of Muscarinic acetylcholine receptor M4 (Homo sapiens) (P08173 whole entry, looked up): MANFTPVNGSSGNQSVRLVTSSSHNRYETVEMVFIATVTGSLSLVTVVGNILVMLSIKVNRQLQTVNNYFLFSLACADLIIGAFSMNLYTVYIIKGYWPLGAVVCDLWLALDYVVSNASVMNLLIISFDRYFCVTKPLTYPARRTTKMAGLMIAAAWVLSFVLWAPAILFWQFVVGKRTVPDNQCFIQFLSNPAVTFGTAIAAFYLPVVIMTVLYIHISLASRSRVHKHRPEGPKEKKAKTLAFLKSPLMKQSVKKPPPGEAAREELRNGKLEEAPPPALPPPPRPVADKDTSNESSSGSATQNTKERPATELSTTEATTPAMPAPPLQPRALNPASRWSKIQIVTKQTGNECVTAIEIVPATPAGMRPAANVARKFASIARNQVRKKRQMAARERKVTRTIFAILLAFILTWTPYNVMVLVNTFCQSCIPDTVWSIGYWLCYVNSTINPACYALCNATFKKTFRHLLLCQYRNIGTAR
Structure (SMILES),cell count [1],inhibition [1],inhibition of aggregation [2],nuclei count [2] [%],inhibition [3],nuclei count [3] [%],"z-score [4, 14]","z-score [4, 15]","z-score [4, 16]",inhibition [5],fluorescence slope [6],NADPH fluorescence slope [7],fluorescence slope [8],outcome [9],inhibition [10],inhibition [11],inhibition [12],slope [13]
Cc1c(NC(=O)c2ccc(=O)oc2)c(=O)n(-c2ccccc2)n1C,553,-12.6% (inactive),1.2% (inactive),78.4,-22.2% (inactive),119,-1.01,0.226,0.431,3.42% (inactive),-0.249 (inactive),-7.6e-06 (inactive),0.00562 (inactive),inactive,23.3% (inactive),22.3% (inactive),24.4% (inactive),–
Cc1ccc2[nH]c3c(N4CCOCC4)ncnc3c2c1,599,-3.9% (inactive),18.9% (inactive),82.9,-12.3% (inactive),152,-1.33,0.984,0.577,-1.98% (inactive),-0.16 (inactive),-2.2e-05 (inactive),0.00605 (inactive),inactive,-1.47% (inactive),-15.5% (inactive),-85.9% (inactive),–
OCCNc1ncnc2c1c(-c1ccccc1)c(-c1ccccc1)n2Cc1ccco1,567,-6.9% (inactive),1.6% (inactive),114,13.3% (inactive),91.6,-1.86,-1.32,-1.52,-2.91% (inactive),-0.472 (inactive),-6.4e-05 (inactive),0.0047 (inactive),inactive,46.8% (inactive),12.3% (inactive),-0.125% (inactive),–
CCOC(=O)c1c(-c2cccs2)csc1NC(=O)CCCC(=O)O,550,-0.4% (inactive),-5% (inactive),110,-22.1% (inactive),106,0.00511,-0.304,-0.262,-5.81% (inactive),-0.427 (inactive),-5.3e-05 (inactive),0.00466 (inactive),inactive,16.8% (inactive),15.6% (inactive),21.7% (inactive),–
CCc1nc2sc3c(c2c(=O)o1)CCCC3,736,-8.2% (inactive),-11.4% (inactive),104,-32.9% (inactive),130,-0.371,-1.28,1.35,-2.07% (inactive),-0.413 (inactive),-5.4e-05 (inactive),0.00552 (inactive),inactive,8.78% (inactive),23% (inactive),35.5% (inactive),–
CCCCOc1ccccc1C(=O)NCCCC(=O)O,531,-3.8% (inactive),-44.1% (inactive),119,-66.7% (inactive),134,-0.714,1.18,1.54,-6.59% (inactive),-0.439 (inactive),-0.000111 (inactive),0.00573 (inactive),active; weak signal in gallbladder and intestine,20.4% (inactive),12.9% (inactive),17.2% (inactive),–
C/C(=C\C(=O)O)CC(=O)O,333,-2.6% (inactive),25.8% (inactive),93.1,-133% (inactive),117,0.304,-0.204,-2.54,19.4% (inactive),-0.486 (inactive),-0.000131 (inactive),0.00465 (inactive),inactive,-0.382% (inactive),2.17% (inactive),13.5% (inactive),–
Cn1c(SCC(=O)N2CCOCC2)nnc1-c1cccc(NC(=O)c2ccccc2F)c1,576,-2.8% (inactive),-17.6% (inactive),115,17.5% (inactive),107,-2.39,0.78,-0.11,1.63% (inactive),-0.578 (inactive),-5.9e-05 (inactive),0.00616 (inactive),inactive,20.3% (inactive),13.9% (inactive),22.5% (inactive),–
C[C@H](CS)C(=O)N1CCC[C@H]1C(=O)O,555,1.6% (inactive),–,–,-80.8% (inactive),124,0.625,-1.55,1.02,12.4% (inactive),-0.485 (inactive),-4e-05 (inactive),–,–,-3.81% (inactive) and 9.89% (inactive),-6.06% (inactive),12.3% (inactive),0.00488 (inactive)
CC(C)NCC(O)COc1cccc2[nH]ccc12 (stereo not given),631,-11.5% (inactive),–,–,-58% (inactive),126,0.107,-0.142,0.346,3.45% (inactive),-0.46 (inactive),-4.4e-05 (inactive),–,inactive,-3.19% (inactive) and 0.043% (inactive),-0.334% (inactive),29.8% (inactive),0.00514 (inactive)
CCCC(=O)Nc1ccc(OCC(O)CNC(C)C)c(C(C)=O)c1 (stereo not given),693,-4.7% (inactive),–,–,-70.6% (inactive),120,-1.73,-0.994,0.31,11.3% (inactive),-0.492 (inactive),3e-05 (inactive),–,inactive,-6.41% (inactive),8.12% (inactive),27.1% (inactive),0.00505 (inactive)
CC[C@H](C)C(=O)O[C@H]1C[C@@H](C)C=C2C=C[C@H](C)[C@H](CC[C@@H]3C[C@@H](O)CC(=O)O3)[C@H]21,724,-11.9% (inactive),0.4% (inactive),105,-93.9% (inactive),122,0.18,-1.59,-0.22,21.2% (inactive),–,–,–,inactive,14.3% (inactive),-4.78% (inactive),49.1% (inactive),0.00586 (inactive)
O=C(O)CCNC(=O)c1ccccc1,571,-4.9% (inactive),–,–,-50.2% (inactive),97.2,-0.0639,-0.161,-1.08,17.3% (inactive),-0.479 (inactive),2.2e-06 (inactive),–,inactive,27.8% (inactive),-13.3% (inactive),-8.8% (inactive),0.00491 (inactive)
COc1cc2nc(N3CCN(C(=O)c4ccco4)CC3)nc(N)c2cc1OC,679,3% (inactive),–,–,-130% (inactive),128,1.25,-0.94,-1.9,9.37% (inactive),-0.4 (inactive),-1.8e-05 (inactive),–,inactive,-2.52% (inactive),-4.12% (inactive),19.3% (inactive),0.00375 (inactive)
COC(=O)CNC(=O)c1c(C)cc(=O)oc1C,481,1.6% (inactive),1.6% (inactive),110,-34.9% (inactive),115,0.439,-0.128,-1.37,19.4% (inactive),-0.336 (inactive),-2.8e-05 (inactive),0.00527 (inactive),inactive,28.5% (inactive),5.18% (inactive),12% (inactive),–
COc1ccc(/C(O)=C2/C(=O)C(=O)N(CCCN(C)C)C2c2ccco2)cc1Cl (stereo not given),697,-3.7% (inactive),-6.2% (inactive),110,-9% (inactive),134,0.269,-1.33,-0.259,6.04% (inactive),-0.426 (inactive),-4.3e-05 (inactive),0.00515 (inactive),inactive,14.2% (inactive),-5.81% (inactive),-1.63% (inactive),–
COc1cccc2c1C(=O)c1c(O)c3c(c(O)c1C2=O)C[C@@](O)(C(=O)CO)C[C@@H]3O[C@H]1C[C@H](N)[C@H](O)[C@H](C)O1,564,-15.3% (inactive),23.4% (inactive),2.5,–,–,0.975,6.47,3.82,96.1% (active),-0.456 (inactive),2.3e-06 (inactive),–,inactive,1.03% (inactive),-38.5% (inactive),101% (active),0.00828 (inactive)
O=S(=O)(c1cccc2cnccc12)N1CCCNCC1,401,4.2% (inactive),–,–,-37.4% (inactive),120,-0.577,0.628,-2.35,21.2% (inactive),-0.463 (inactive),-6.3e-05 (inactive),–,–,0.327% (inactive),18.3% (inactive),29.9% (inactive),0.00448 (inactive)
O=C(O)c1cc(=O)cc(C(=O)O)[nH]1,482,1.8% (inactive),0.2% (inactive),98,-58.7% (inactive),188,–,–,–,–,-0.603 (inactive),-2e-06 (inactive),0.00559 (inactive),–,3.81% (inactive),13.7% (inactive),20.1% (inactive),–
